Holding throughout (test): NCI-60 one-dose screen, 48 h (100 = growth as untreated, 0 = no growth, -100 = all killed)
The test system of one assay is NCI-H322M lung. The following applies: 10 µM unless noted.
The next assay deals with NCI-H460 lung. The following applies: 10 µM unless noted.
Another assay has as its system HOP-92 NSCLC. The conditions noted are these: 10 µM unless noted.
The next assay has as its system NCI-H522 lung. The conditions noted are these: 10 µM.
The next assay has as its system A549/ATCC NSCLC. The conditions noted are these: 10 µM unless noted.
The test system of another assay is 786-0 renal. The conditions noted are these: 10 µM unless noted.
For the next assay, the system named is COLO 205 colon. The conditions noted are these: 10 µM unless noted.
The next assay has as its system HOP-62 NSCLC. The following applies: 10 µM unless noted.

The panel holds about 83,000 compounds, 20% with a hit somewhere; the sample as a whole holds those more often.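 Single-concentration screen, 48 h exposure, 96-well plates. Endpoint: percent growth. Below 10 = active.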 Unmarked numbers belong to inactive results. The source made the active and inactive calls.

The values below come from PubChem BioAssay (NCI).

With `Cc1ccc(N(CSc2ccc(Cl)cc2)CSc2ccc(Cl)cc2)cc1`, the growth with NCI-H322M lung is 64.1%; in the assay on NCI-H460 lung it was 14.3%; in the assay with HOP-92 NSCLC, 56.8%; in the assay on NCI-H522 lung, 39.3%; in the assay on A549/ATCC NSCLC it was 28.5%; with 786-0 renal, 51.5%. In addition, in the assay on COLO 205 colon, the growth was 118%.
Consider `COC(=O)CCC(=O)c1ccccc1`, for which the growth with NCI-H322M lung is 119%; in the assay with HOP-62 NSCLC, 116%; in the assay with NCI-H460 lung it was 106%; in the assay on NCI-H522 lung, 106%; in the assay with A549/ATCC NSCLC, 95.4%; in the assay on 786-0 renal, 94.7%. Besides, the growth with COLO 205 colon is 115%.
With `NC1=NC(c2ccccc2OS(=O)(=O)c2ccc(Br)cc2)n2c(nc3ccccc32)N1` (stereo unspecified), the growth in the assay on NCI-H322M lung is 101%; in the assay with HOP-62 NSCLC, 75.2%; in the assay with NCI-H460 lung, 97.6%; in the assay on HOP-92 NSCLC, -1.3% (active); in the assay with NCI-H522 lung it was 82%; with A549/ATCC NSCLC, 95.9%. Moreover, the growth in the assay with COLO 205 colon was 91.8%.
Turning to `Brc1ccc(Br)nn1`, the growth with NCI-H322M lung was -97.4% (active); in the assay with NCI-H460 lung, -21.9% (active); in the assay on HOP-92 NSCLC it was -64.7% (active); in the assay on NCI-H522 lung, -33.2% (active); with A549/ATCC NSCLC, 5.91% (active); in the assay on 786-0 renal, -81% (active). Besides, the growth in the assay on COLO 205 colon was -92.5% (active).
Regarding `COc1nc2c(cc1S(=O)(=O)c1ccccc1)CCc1c-2cnn1-c1ccccc1Cl`, the growth in the assay with HOP-62 NSCLC is 69.9%; with NCI-H460 lung, 67%; with HOP-92 NSCLC it was -1.3% (active); in the assay with NCI-H522 lung, 15.3%; in the assay with A549/ATCC NSCLC, 47.1%; in the assay on 786-0 renal, 51.6%. Also, the growth in the assay on COLO 205 colon was 70.4%.
Regarding `COc1ccc(C(=O)COc2cccc(/C=C3\CSc4ccc(C)cc4C3=O)c2)cc1`, the growth in the assay with NCI-H322M lung was 104%; in the assay with HOP-62 NSCLC it was 104%; in the assay on NCI-H460 lung it was 104%; with HOP-92 NSCLC it was 98.5%; with NCI-H522 lung, 45.8%; in the assay with A549/ATCC NSCLC it was 96%. Moreover, the growth in the assay with 786-0 renal was 100%; with COLO 205 colon, 116%.
For `OB(O)c1ccccc1`, the growth with NCI-H460 lung was 110%; in the assay on HOP-92 NSCLC, 112%; in the assay on NCI-H522 lung, 103%; with A549/ATCC NSCLC it was 98.5%; with 786-0 renal it was 103%; in the assay on COLO 205 colon, 116%.
As for `Cc1ccc(S(=O)(=O)N(c2ccc(Cl)cc2)c2ccc(Br)cc2C(=O)O)cc1`, the growth in the assay on NCI-H322M lung is 114%; in the assay with NCI-H460 lung it was 107%; in the assay with NCI-H522 lung, 102%; with A549/ATCC NSCLC, 105%; in the assay with 786-0 renal, 114%; in the assay on COLO 205 colon, 116%.
Regarding `N#CCCN1CCN(CCC#N)C1=S`, the growth with HOP-62 NSCLC is 108%; in the assay on NCI-H460 lung, 103%; in the assay on A549/ATCC NSCLC, 97.4%; in the assay with 786-0 renal, 105%; in the assay on COLO 205 colon, 105%.
Turning to `CCCCCCCCCCCC(=O)[O][Sn]([CH2]CCC)([CH2]CCC)[CH2]CCC`, the growth in the assay with HOP-62 NSCLC is -94.9% (active); with NCI-H460 lung, -55.2% (active); in the assay on HOP-92 NSCLC, -95.7% (active); in the assay with NCI-H522 lung it was -96% (active); with A549/ATCC NSCLC it was -91.1% (active); in the assay on 786-0 renal it was -99.7% (active). In the assay on COLO 205 colon, the growth is -78.2% (active).
`COC1(OC)C2(Cl)C=C(c3ccccc3)C1(Cl)C(Cl)=C2Cl` (stereo unspecified): the growth is 93.9% in the assay with HOP-62 NSCLC; 113% in the assay on NCI-H460 lung; 77.7% in the assay with HOP-92 NSCLC; 80.9% in the assay on NCI-H522 lung; 99.8% with A549/ATCC NSCLC; 103% in the assay on 786-0 renal. Also, in the assay on COLO 205 colon, the growth was 108%.
For the compound `O=S(=O)(OCCO)c1ccccc1`, the growth is 103% with NCI-H322M lung; 126% in the assay with HOP-62 NSCLC; 113% in the assay with NCI-H460 lung; 101% in the assay with HOP-92 NSCLC; 97.2% in the assay on A549/ATCC NSCLC; 108% with 786-0 renal. In addition, the growth with COLO 205 colon was 118%.
On to `Cc1nn(-c2ccccc2)c2nc3nc4c(c(N)c3c(-c3ccc(Cl)cc3)c12)CCCC4`, for which the growth is 97.4% in the assay on NCI-H460 lung; 84.4% in the assay with HOP-92 NSCLC; 90.6% with NCI-H522 lung; 94.4% in the assay with A549/ATCC NSCLC; 86.9% with 786-0 renal; 94.4% with COLO 205 colon.
On to `COc1ccc(-c2[nH]ncc2Nc2cc(OC)c(OC)c(OC)c2)cc1`, for which the growth was 51.7% in the assay on HOP-62 NSCLC; 14.1% with NCI-H460 lung; 65.8% in the assay on HOP-92 NSCLC; 12.7% in the assay on NCI-H522 lung; 61.2% in the assay on A549/ATCC NSCLC; 44.1% in the assay with 786-0 renal. Besides, the growth with COLO 205 colon was -11.9% (active).
On to `O/N=C/c1cccs1`, for which the growth in the assay with HOP-62 NSCLC was 94.3%; with NCI-H460 lung it was 108%; in the assay on HOP-92 NSCLC, 94%; in the assay with NCI-H522 lung it was 106%; in the assay with A549/ATCC NSCLC, 98%; in the assay on 786-0 renal, 102%. In addition, the growth with COLO 205 colon was 119%.
